Assay results taken from PubChem BioAssay (NCATS).
Records with an inconclusive call do not appear. A call without a number means that no potency is given here. Activity calls are given as the source filed them. Unless noted, calls come from the whole dose curve; as a rule, active = well fitted curve in the direction sought with a large enough effect; inconclusive = small, poorly fitted or top-dose-only effect, or another doubt; inactive = no such curve, though single readings can be large; an effect the other way counts as inactive or inconclusive.

Tests used:
[1] = AP1 Signaling Pathway (AID 357; active = well fitted curve in either direction with a large enough effect, not every such curve was filed as active;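 note: ME-180 reporter cells stimulated with EGF at its EC50 level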); conditions: ME-180 AP-1-bla reporter, EGF-induced, beta-lactamase ratio, 5 h; at 38 µM (top of the series)
How it was run: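 Cells are seeded overnight, exposed to compound titrations and an EC50 level of EGF for 5 hours at 37 °C, then loaded with CCF4 dye for 2.5 hours. Beta-lactamase activity under the AP-1 element is read as a blue/green ratio.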

[2] = target: Cytochrome P450 1A2 (Homo sapiens) (UniProt P05177); test: p450-cyp1a2 (AID 410; calls by dose curve)
Chain of Cytochrome P450 1A2 (Homo sapiens) (P05177 whole entry, looked up): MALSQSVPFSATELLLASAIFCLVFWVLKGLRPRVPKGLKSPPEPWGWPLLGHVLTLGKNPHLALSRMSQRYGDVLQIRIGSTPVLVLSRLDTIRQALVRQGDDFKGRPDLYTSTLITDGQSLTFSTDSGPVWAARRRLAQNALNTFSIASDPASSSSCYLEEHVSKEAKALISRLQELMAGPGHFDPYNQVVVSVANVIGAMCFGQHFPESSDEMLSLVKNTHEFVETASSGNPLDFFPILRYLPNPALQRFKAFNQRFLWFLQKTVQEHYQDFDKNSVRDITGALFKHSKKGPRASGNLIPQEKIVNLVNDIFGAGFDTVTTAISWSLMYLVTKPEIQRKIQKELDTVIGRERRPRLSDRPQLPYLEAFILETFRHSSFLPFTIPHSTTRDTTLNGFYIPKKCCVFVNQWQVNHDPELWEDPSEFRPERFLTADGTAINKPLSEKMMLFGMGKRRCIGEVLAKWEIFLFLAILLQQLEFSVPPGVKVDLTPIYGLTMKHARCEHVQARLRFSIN
How it was run: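 Luminescent readout of luciferin formed from Luciferin-ME by human CYP1A2; data normalized against complete inhibition by 57 uM furafylline. Enzyme 20nM, substrate 100uM at Km, 100mM KPO4 buffer, 60 min reaction at room temperature.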

[3] = NFAT Signaling Pathway (AID 444; active = well fitted curve in either direction with a large enough effect, not every such curve was filed as active;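 note: carbachol stimulus at about its EC50 of 1 µM final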); conditions: Jurkat NFAT-bla M1, carbachol, beta-lactamase ratio, 5 h; at 38 µM (top of the series)
How it was run: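 Jurkat cells with NFAT-driven β-lactamase reporter and co-expressed M1 receptor, stimulated with carbachol (final 1 uM, ~EC50), compound titration, 5 h at 37 °C. CCF4 loaded 1 h at RT; 460/530 nm ratio gave %activity and AC50.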

[4] = Stat Signaling Pathway (AID 446; active = well fitted curve in either direction with a large enough effect, not every such curve was filed as active;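 note: ME-180 cervical cancer cells given 40 pM IL-6 alongside compound; SIE-controlled beta-lactamase reporter measured as 460/530 nm FRET emission ratio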); conditions: ME-180 (cervical carcinoma) SIE beta-lactamase reporter, IL-6 stimulated, 5 h; at 38 µM (top of the series)
How it was run: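 IL-6/STAT signaling read in ME-180 cells via an SIE beta-lactamase reporter. Stimulus was 40 pM IL-6 (its AC50) for 5 hrs, so both activation and inhibition register.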

[5] = target: Glucocorticoid receptor (Homo sapiens) (UniProt P04150); test: GR-GFP Redistribution (AID 450;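 active = compounds whose dose series gives a full or clear partial fitted curve of increased nuclear translocation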; note: potency is the fitted concentration of half-maximal effect); conditions: U2OS GR-GFP nuclear translocation, laser cytometry, 2 h
Chain of Glucocorticoid receptor (Homo sapiens) (P04150 whole entry, looked up, the tested form may be a part): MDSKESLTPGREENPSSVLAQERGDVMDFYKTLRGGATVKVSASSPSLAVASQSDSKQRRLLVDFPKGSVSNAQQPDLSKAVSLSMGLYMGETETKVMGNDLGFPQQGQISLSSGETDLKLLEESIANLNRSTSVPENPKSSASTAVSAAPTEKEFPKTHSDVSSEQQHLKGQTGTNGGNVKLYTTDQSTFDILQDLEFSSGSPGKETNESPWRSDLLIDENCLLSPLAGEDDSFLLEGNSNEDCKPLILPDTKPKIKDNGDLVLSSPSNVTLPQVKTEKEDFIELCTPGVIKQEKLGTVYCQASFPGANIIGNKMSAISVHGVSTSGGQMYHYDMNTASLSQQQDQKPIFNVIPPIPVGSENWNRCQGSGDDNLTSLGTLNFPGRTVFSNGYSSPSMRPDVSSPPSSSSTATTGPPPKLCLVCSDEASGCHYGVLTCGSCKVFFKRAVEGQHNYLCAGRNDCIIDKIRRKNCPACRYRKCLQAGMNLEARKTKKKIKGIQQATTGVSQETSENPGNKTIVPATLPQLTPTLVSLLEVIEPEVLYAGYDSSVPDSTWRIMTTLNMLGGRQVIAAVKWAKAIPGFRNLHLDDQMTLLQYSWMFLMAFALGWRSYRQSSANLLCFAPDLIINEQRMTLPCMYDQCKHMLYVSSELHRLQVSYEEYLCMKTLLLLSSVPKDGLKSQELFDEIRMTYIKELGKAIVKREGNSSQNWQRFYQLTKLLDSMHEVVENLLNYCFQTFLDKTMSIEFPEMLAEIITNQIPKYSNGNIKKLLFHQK

[6] = target: Glucocorticoid receptor (Homo sapiens) (UniProt P04150); test: GR-EFC Redistribution (AID 451; calls by dose curve; note: potency is the fitted concentration of half-maximal effect); conditions: CHO-K1 GR-EFC translocation, beta-gal luminescence, 2 h
How it was run: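 CHO-K1 cells expressing nuclear EA and GR-ED fragments of b-gal; compounds titrated up to 46 uM final, 2 h at 37 C. GR nuclear translocation read as complemented b-gal luminescence after 1 h RT detection.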

[7] = target: Mitogen-activated protein kinase 10 (Mus musculus) (UniProt Q61831); test: JNK3 AlphaScreen Assay (AID 530; active = well fitted curve in either direction with a large enough effect, not every such curve was filed as active;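 note: kinase came from lysate of stimulated human HepG2 cells; signal reports phosphorylation of biotinylated GST-cJun 1-79 at Ser73 with 10 µM ATP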)
How it was run: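 Pre-activated (IL-1β/TNFα) JNK3 in HepG2 lysates phosphorylates biotin-GST-cJun(1-79), 10 uM ATP; anti-phospho-cJun(Ser73) AlphaScreen read at room temperature, pH 7.6 Tris buffer. Compounds pre-incubated 15 min as titrations.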

[8] = target: 3',5'-cyclic-AMP phosphodiesterase 4B (Homo sapiens) (UniProt Q07343); test: qHTS Assay for Inhibitors of PDE-IV (AID 607; active = well fitted activation curve with a large enough effect in the main read-out, with a control signal flat, not every such curve was filed as active)
Chain of 3',5'-cyclic-AMP phosphodiesterase 4B (Homo sapiens) (Q07343 whole entry, looked up): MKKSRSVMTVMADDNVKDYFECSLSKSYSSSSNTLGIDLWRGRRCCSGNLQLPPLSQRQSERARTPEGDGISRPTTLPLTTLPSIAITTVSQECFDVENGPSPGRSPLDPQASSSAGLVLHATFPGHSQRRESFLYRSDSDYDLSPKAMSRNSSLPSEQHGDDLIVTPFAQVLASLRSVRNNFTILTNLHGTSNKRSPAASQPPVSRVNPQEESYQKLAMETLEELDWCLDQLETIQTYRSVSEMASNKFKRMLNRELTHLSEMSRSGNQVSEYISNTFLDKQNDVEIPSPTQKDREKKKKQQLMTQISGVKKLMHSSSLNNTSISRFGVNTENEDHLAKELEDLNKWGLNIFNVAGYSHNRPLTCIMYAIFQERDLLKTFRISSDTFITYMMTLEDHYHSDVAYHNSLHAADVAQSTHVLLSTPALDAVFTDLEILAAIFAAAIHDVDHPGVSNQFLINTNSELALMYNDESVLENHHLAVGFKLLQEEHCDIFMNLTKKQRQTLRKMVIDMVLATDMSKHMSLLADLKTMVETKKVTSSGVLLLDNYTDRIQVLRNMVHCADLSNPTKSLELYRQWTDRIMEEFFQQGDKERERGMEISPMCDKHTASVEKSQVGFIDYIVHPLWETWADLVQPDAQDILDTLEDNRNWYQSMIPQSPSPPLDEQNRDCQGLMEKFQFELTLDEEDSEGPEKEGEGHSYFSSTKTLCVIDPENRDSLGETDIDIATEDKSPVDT
How it was run: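 Live HEK293 cells with a modified cyclic nucleotide-gated (CNG) channel report intracellular cAMP via membrane-potential dye fluorescence (ex 535/em 590 nm). Endogenous PDE-IV was targeted. Compounds were tested at up to 22.9 uM final; RO 20-1724 100 uM served as control.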

[9] = target: Guanine nucleotide-binding protein G(i) subunit alpha-1 (Homo sapiens) (UniProt P63096); test: qHTS Assay for Inhibitors of RGS12 GoLoco Motif Activity (Green Fluorophore) (AID 879);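 note: negative values mean loss of peptide binding seen as reduced polarization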
Chain of Guanine nucleotide-binding protein G(i) subunit alpha-1 (Homo sapiens) (P63096 whole entry, looked up): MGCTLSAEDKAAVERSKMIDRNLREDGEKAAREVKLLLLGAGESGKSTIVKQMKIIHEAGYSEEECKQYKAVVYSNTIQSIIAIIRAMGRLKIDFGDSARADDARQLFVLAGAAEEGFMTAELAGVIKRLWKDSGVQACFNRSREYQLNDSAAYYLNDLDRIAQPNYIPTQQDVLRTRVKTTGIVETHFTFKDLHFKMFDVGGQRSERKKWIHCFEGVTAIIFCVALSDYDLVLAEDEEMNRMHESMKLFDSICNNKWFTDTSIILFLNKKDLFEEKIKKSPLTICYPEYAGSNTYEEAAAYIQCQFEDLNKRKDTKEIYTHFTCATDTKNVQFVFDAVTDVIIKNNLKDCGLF
How it was run: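 Fluorescence polarization assay: 50 nM Gαi1 with 10 nM FITC-labeled RGS12 GoLoco peptide in 10 mM Tris pH 7.5, 150 mM NaCl, 0.1 mM GDP, 0.05% NP40, 10 min at room temperature with compound.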

[10] = target: Cytochrome P450 2C9 (Homo sapiens) (UniProt P11712); test: qHTS Assay for Inhibitors and Substrates of Cytochrome P450 2C9 (AID 883); note: nearly all actives have a fitted effect of over 60% in size
How it was run: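 Signal: luciferase luminescence reporting luciferin produced by CYP2C9. Conditions: 10nM enzyme, Luciferin-H 100uM at KM, 25mM KPO4, 37C, 60 min NADPH-driven reaction. Reference: 57uM sulphaphenazole as 100% inhibition.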

[11] = target: Cytochrome P450 2D6 (Homo sapiens) (UniProt P10635); test: qHTS Assay for Inhibitors and Substrates of Cytochrome P450 2D6 (AID 891);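 note: luciferin methyl ether substrate demethylated by CYP2D6 with NADPH regeneration; nearly all actives have a fitted effect of over 60% in size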
Chain of Cytochrome P450 2D6 (Homo sapiens) (P10635 whole entry, looked up): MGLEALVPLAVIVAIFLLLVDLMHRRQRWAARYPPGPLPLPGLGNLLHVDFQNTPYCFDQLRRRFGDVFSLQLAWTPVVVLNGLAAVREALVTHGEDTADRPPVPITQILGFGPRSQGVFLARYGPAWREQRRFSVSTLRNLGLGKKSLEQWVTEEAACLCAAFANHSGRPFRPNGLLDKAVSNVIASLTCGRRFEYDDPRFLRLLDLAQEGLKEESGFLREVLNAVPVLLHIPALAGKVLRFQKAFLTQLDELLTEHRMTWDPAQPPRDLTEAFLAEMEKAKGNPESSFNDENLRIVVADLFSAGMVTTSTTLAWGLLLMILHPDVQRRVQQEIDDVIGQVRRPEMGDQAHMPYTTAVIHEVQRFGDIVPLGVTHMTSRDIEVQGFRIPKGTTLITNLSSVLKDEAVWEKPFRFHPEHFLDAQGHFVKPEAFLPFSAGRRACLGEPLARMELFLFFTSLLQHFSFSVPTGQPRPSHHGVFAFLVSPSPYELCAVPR
How it was run: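 Human CYP2D6 (5 nM) with 30 uM Luciferin-ME EGE (at Km) in 100 mM KPO4, compound preincubated 10 min, then NADPH regeneration system for 60 min at room temperature. Luciferin read by luminescence; normalized to 1.43 uM quinidine.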

[12] = target: Cytochrome P450 2C19 (Homo sapiens) (UniProt P33261); test: qHTS Assay for Inhibitors and Substrates of Cytochrome P450 2C19 (AID 899); note: nearly all actives have a fitted effect of over 60% in size
Chain of Cytochrome P450 2C19 (Homo sapiens) (P33261 whole entry, looked up): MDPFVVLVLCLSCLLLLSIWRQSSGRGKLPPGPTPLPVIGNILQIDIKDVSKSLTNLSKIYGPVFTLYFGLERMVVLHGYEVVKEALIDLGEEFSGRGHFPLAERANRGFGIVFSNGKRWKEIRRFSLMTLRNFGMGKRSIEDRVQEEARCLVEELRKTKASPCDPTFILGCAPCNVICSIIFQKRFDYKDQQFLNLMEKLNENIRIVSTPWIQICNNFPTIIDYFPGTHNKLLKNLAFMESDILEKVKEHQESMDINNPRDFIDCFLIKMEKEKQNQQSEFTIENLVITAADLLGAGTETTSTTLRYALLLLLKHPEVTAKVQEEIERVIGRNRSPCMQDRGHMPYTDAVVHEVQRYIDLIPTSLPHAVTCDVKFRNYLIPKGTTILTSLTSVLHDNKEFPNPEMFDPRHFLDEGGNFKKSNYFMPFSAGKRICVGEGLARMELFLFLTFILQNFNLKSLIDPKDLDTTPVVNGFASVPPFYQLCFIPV
How it was run: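 Signal comes from luciferase acting on luciferin released by CYP2C19-mediated hydroxylation of Luciferin-H EGE, 10uM (KM). Assay mix: 5nM enzyme, 50mM KPO4; 60 min at 37C with NADPH regeneration. Data normalized against 57uM ketoconazole.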

[13] = Confirmation and Secondary Assay for Modulators of Hemoglobin Beta Chain Splicing at IVS2 654 locus (AID 910);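 note: HeLa cells stably carrying EGFP split by mutant beta-globin IVS2-654 intron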
How it was run: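 HeLa cells stably expressing EGFP interrupted by β-globin IVS2-654 intron, seeded overnight in Opti-MEM/2% FCS, then treated 2 days at 37 °C. Restored splicing read as total peak GFP intensity per well by laser scanning cytometry (488 nm excitation, 500–520 nm emission); 500 nM antisense PNA as control.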

[14] = qHTS Assay for Identification of Small Molecule Agonists for Thrombopoietin (TPO) Signaling Pathway (AID 917)
How it was run: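 Murine Ba/F3 cells stably expressing human TPO receptor and a Glycoprotein IIb promoter–luciferase reporter were IL-3-starved overnight, then treated with compounds plus TPO (26 pM final, its EC50) for 24 hrs at 37 C; luminescence was read.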

[15] = Confirmation and Secondary Assay for Modulators of Hemoglobin Beta Chain Splicing at IVS2 705 locus (AID 930);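 note: HeLa cells stably expressing the EGFP-705 splicing reporter; GFP fluorescence per well restored by corrected splicing of the IVS2-705 intron in EGFP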
How it was run: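 HeLa cells stably carrying EGFP interrupted by mutant beta-globin intron 2 (IVS2-705) treated 2 days at 37C with compound; 500 nM antisense PNA as control. Correct splicing read as total peak GFP intensity per well by laser-scanning cytometry.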

[16] = target: Muscarinic acetylcholine receptor M1 (Rattus norvegicus) (UniProt P08482); test: qHTS Assay for Antagonists of Acetylcholine Muscarinic M1 Receptor: Kinetic Measurement of Intracellular Calcium Response (AID 943);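 note: Fluo-4 calcium signal as peak divided by basal fluorescence over 4 min; nearly all actives have a fitted effect of over 75% in size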
Chain of Muscarinic acetylcholine receptor M1 (Rattus norvegicus) (P08482 whole entry, looked up): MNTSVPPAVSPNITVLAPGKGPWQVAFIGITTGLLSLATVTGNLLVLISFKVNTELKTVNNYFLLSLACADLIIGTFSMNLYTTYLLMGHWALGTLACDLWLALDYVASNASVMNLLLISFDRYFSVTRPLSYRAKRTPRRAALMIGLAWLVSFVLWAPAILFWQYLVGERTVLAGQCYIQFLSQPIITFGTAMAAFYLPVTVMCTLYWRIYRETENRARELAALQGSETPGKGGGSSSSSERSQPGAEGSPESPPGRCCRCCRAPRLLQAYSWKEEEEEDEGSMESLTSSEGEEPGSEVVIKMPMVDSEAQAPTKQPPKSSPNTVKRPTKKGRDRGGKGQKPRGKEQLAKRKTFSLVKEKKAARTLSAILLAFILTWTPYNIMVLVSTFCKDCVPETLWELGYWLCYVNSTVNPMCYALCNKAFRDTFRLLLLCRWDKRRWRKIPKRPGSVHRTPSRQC
How it was run: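 Rat M1-CHO cells, 2000/well, overnight → Fluo-4 no-wash dye with probenecid, 1 h 37C → compound 10 min, room temp → basal read 6 s → carbachol EC80 (100 nM) → 4 min kinetic read; peak/basal.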

[17] = target: Muscarinic acetylcholine receptor M1 (Rattus norvegicus) (UniProt P08482); test: qHTS Assay for Antagonists of Acetylcholine Muscarinic M1 Receptor: Measurement of IP-One Response (AID 944); note: nearly all actives have a fitted effect of over 75% in size
How it was run: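 M1-CHO (rat), 2000 cells/well, overnight recovery; cpd 10 min; carbachol EC80 (200 nM), 30 min, HEPES buffer + 50 mM LiCl pH 7.4; IP-One HTRF, Ex 337, Em 620/665 nm.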

[18] = target: Pyruvate kinase (Leishmania mexicana) (UniProt Q27686); test: qHTS Validation Assay for Inhibitors of Leishmania Mexicana Pyruvate Kinase (AID 945)
Chain of Pyruvate kinase (Leishmania mexicana) (Q27686 2-499 E452W): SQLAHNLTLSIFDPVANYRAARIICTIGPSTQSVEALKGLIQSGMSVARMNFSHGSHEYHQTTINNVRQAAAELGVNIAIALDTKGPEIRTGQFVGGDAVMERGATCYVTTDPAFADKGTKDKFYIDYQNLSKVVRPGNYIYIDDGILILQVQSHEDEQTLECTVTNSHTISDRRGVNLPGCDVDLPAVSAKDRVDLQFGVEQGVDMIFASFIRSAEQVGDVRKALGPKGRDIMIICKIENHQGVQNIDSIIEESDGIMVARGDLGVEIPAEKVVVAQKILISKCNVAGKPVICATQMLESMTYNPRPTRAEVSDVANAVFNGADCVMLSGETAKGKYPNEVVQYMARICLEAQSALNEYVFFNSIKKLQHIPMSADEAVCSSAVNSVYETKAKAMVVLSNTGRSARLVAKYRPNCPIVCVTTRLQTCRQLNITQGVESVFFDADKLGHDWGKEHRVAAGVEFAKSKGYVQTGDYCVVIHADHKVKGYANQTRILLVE
How it was run: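 Eight-point qHTS titrations in triplicate, data normalized to DMSO neutral control. Reaction: 0.2 nM LmPYK E451W mutant, 0.5 mM PEP, 0.1 mM ADP, 7 mM MgCl2, pH 7.2, one hour at room temperature; luminescent ATP detection.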

[19] = target: Pyruvate kinase PKM (Homo sapiens) (UniProt P14618); test: qHTS Assay for Activators of Human Muscle Pyruvate Kinase (AID 954; active = well fitted curve in the direction sought with a large enough effect, not every such curve was filed as active)
Chain of Pyruvate kinase PKM (Homo sapiens) (P14618 whole entry, looked up): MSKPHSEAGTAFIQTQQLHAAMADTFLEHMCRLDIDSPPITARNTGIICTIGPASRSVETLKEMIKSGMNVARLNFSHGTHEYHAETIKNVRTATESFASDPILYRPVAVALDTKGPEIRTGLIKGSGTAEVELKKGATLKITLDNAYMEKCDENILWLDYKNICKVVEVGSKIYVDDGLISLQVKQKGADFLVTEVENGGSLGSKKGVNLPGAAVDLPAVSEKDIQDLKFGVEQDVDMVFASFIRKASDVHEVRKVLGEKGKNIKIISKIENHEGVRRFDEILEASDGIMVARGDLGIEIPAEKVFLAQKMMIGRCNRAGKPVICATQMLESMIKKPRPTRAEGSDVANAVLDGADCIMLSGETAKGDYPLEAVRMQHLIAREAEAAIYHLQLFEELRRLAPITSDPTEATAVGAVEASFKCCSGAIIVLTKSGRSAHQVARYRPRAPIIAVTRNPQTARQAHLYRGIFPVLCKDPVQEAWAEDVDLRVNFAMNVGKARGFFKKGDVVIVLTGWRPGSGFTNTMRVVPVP
How it was run: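 Enzyme was run at intermediate activity so both inhibitors and activators could be detected. ATP formed from ADP and PEP by 0.1 nM human PKM2 during a 1 h room-temperature incubation was quantified by coupled luciferase luminescence.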

[20] = target: Alpha-galactosidase A (Homo sapiens) (UniProt P06280); test: Counterscreen for Glucocerebrosidase Inhibitors: qHTS Assay for Human alpha-Galactosidase at pH 4.5 (AID 992)
How it was run: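 Read-out is 4-methylumbelliferone fluorescence (365 nm excitation, 440 nm emission) after a pH 10 NaOH/glycine stop. Reactions held 2 nM enzyme and 80 uM substrate at pH 4.5 for 20 min at room temperature.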

[21] = target: alpha-glucosidase (Oryza sativa, rice) (UniProt Q653V4); test: Counterscreen for Glucocerebrosidase Inhibitors: qHTS Assay for Rice alpha-Glucosidase at pH 5.0 (AID 997)
How it was run: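 Rice alpha-glucosidase (4 nM final) with 400 uM 4-methylumbelliferyl-alpha-D-glucopyranoside in citrate buffer pH 5.0, 20 min at room temperature, stopped at pH 10; fluorescence 365/440 nm, compounds 0.7 nM–77 uM, AC50 from Hill fits.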

[22] = qHTS Assay for Lipid Storage Modulators (AID 1519; calls by dose curve); conditions: Drosophila S3 cells, BODIPY lipid droplet/cell ratio, laser cytometry, cells loaded with oleic acid
How it was run: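 Cells seeded at 5,000 per well were treated with compounds over a concentration series and loaded with oleic acid (400 uM, as added). Lipid droplet fluorescence (488 nm excitation, 500-530 nm channel) was read by laser-scanning cytometry and normalized to 20 uM Triacsin C.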

[23] = target: DNA dC->dU-editing enzyme APOBEC-3G (Homo sapiens) (UniProt Q9HC16); test: qHTS for inhibitors of Vif-A3G interactions: Validation (AID 588379)
How it was run: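 HeLa cells stably expressing Vif and A3G-eYFP, 700 cells/well, incubated overnight at 37 deg C, then exposed to compound overnight at 37 deg C. Inhibition of Vif-mediated degradation read as increased yellow fluorescence (Ex 488/Em 500-530) by laser-scanning cytometry.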

[24] = Primary qHTS for small molecule stabilizers of the endoplasmic reticulum resident proteome: Secreted ER Calcium Modulated Protein (SERCaMP) assay (AID 1508630)
How it was run: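 GLuc-SERCaMP-expressing SH-SY5Y cells, pretreated 16 h with compound, are challenged with thapsigargin to empty ER calcium stores; after 4 h, coelenterazine is added directly to the medium and luminescence is imaged.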

O=C(O)[C@H]1CCCNC1
activity change, negative = inhibition [1]: 5.2% (inactive)
Potency [2]: inactive
activity change, negative = inhibition [3]: 2.68% (inactive)
activity, negative = inhibition [4]: -8.68% (inactive)
Potency [5]: > 46 µM (inactive)
Potency [6]: > 46 µM (inactive)
Potency [7]: inactive
Potency [8]: inactive
outcome [9]: inactive
Potency [10]: inactive
Potency [11]: inactive
Potency [12]: inactive
outcome [13]: inactive
Potency [14]: inactive
outcome [15]: inactive
Potency [16]: inactive
Potency [17]: inactive
Potency [18]: inactive
outcome [19]: inactive
outcome [20]: inactive
outcome [21]: inactive
activity change, negative = inhibition ([22]; at 57.5 µM (top of the series)): -2.39% (inactive)
max response ([22]; measured here: cell count channel max response): -0.0867%
max response ([22]; measured here: lipid channel max response): -1.72%
Potency [23]: inactive
Potency [24]: inactive
